Screening data deposited in PubChem by National Center for Advancing Translational Sciences (NCATS).
Sampled rows, rich in hits. Any-hit rate of the full collection: about 5.4%.
p53 reactivation: re-activators of mutant p53; H1299 p53-A138V BP100-luciferase reporter, luminescence, 24 h; Potency, µM (doses to about 92.2 µM), without a hit: at the top dose activity change, positive = activation, actives largely listed as activators; hit rate 0.063% among 320,000; also: potency is read from the fitted curve at half-maximal effect; % of control where 0% means no effect; nearly all actives have a fitted effect of over 45% in size
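p53-null H1299 cells stably carrying temperature-sensitive p53-A138V and a BP100-luciferase reporter were pinned with compounds (4-point, 1:5 series) and held 24 hrs at 37 deg C. Luminescence was read 10 min after detection reagent.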
CtBP-E1A inh: inhibitors of CtBP/E1A interaction; hit rate 0.49% among 340,000; AlphaScreen GST-E1A/His-CtBP binding, 1536-well; stronger effect = lower value; activity change, % (concentration not given with the values); in the data active = activity change below about -65%; inconclusive = mostly about -30% to -63%; also: % is scaled to controls: 0 for no effect and ±100 for the full control effect
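Steps: dispense buffer (Tris pH 8.0, NaCl 300 mM, TCEP 1 mM, BSA, Tween 20); add 5X protein mix (GST-E1A, His-CtBP, 125 nM each); pin 23 nL compound; 2 h at 37 °C, dark; add 5X beads (50 ug/mL); 1 h; read.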
Gal4-VP16 FLuc: Gal4-VP16 reporter inhibition counter-screen. Drosophila S2 Gal4-VP16 UAS-luciferase, luminescence, 20 h. Potency, µM (titrated, usually from 53.6 µM), for the others: at the highest dose activity, negative = inhibition, hits mostly inhibitors. hit rate 3.5% among 310,000;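 also: Gal4-VP16 expression switched on by copper sulfate through the metallothionein promoter; potency is read from the fitted curve at half-maximal effect; % is scaled to controls: 0 for no effect and ±100 for the full control effect; nearly all actives have a fitted effect of over 50% in size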
Six1-Eya2 blk: inhibitors of human Six1/Eya2 interaction; activity change, % (test concentration not listed); hit rate 0.56% among 360,000; AlphaScreen GST-Six1/His-Eya2 binding, biochemical; stronger effect = lower value; AID 651725; in the data active = activity change below about -65%; inconclusive = mostly about -30% to -63%; also: % is scaled to controls: 0 for no effect and ±100 for the full control effect
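GST-Six1 + His-Eya2 (5X stock: 250/500 nM); Tris pH 8.0, 300 mM NaCl, 0.05% BSA, 0.02% Tween 20; GSH donor/Ni acceptor beads; 1 h 37 °C dark; AlphaScreen readout.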
RORgamma inh: blocks mouse ROR gamma transcriptional activity; P51450; Drosophila S2 Gal4-RORgamma UAS-luciferase reporter, 20 h; hit rate 5.4% among 310,000; Potency, µM (titrated, usually from 53.6 µM), inactives show top-dose activity change, negative = inhibition, actives largely listed as inhibitors; also: potency is read from the fitted curve at half-maximal effect; % is scaled to controls: 0 for no effect and ±100 for the full control effect; nearly all actives have a fitted effect of over 60% in size
Target sequence (P51450 whole entry, looked up, the tested form may be a part): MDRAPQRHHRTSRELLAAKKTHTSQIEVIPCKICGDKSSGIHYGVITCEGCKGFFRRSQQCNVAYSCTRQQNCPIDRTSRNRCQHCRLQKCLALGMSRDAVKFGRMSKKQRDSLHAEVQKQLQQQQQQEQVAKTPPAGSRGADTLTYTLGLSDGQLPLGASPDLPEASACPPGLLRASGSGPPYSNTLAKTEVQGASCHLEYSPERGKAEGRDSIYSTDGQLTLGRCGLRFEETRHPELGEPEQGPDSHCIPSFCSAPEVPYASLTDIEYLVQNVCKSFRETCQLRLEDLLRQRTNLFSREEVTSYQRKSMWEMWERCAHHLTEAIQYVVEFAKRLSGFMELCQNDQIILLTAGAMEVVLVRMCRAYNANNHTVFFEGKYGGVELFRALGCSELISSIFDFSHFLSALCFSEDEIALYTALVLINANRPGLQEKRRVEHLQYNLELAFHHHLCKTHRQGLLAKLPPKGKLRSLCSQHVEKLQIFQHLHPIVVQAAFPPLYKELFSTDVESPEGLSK
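Schneider cells (Drosophila), stable Gal4 DBD–ROR gamma + UAS-luc; 1 hr cmpd preincubation; Cu2+ induction 700 uM final; 20 hr ambient; luminescence.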
An asterisk follows results filed as active; ? = inconclusive; . = no result shown; [ ] = dose if it differs, or a comment. Unless noted, calls follow the shape of the dose curve; as a rule, active = well fitted curve in the direction sought with a large enough effect; inconclusive = small, poorly fitted or top-dose-only effect, or another doubt; inactive = no such curve, though single readings can be large; an effect the other way counts as inactive or inconclusive.

SMILES	p53 reactivation	CtBP-E1A inh	Gal4-VP16 FLuc	Six1-Eya2 blk	RORgamma inh
Cc1ccc(-n2c(Cn3c(C)nc4ccccc43)n[nH]c2=S)cc1	2%	.	-13%	4	?
COc1cccc2cc(-c3ccccc3)c(=O)oc12	2%	6	5%	4	-17%
COc1cccc(S(=O)(=O)Nc2ccc3c(c2)C(=O)N(C)C[C@H](OC)[C@H](C)CN[C@@H](C)CO3)c1	.	-1	.	3	.
Cc1cc(/C=N/NC(N)=O)c(C)n1-c1ccc(F)cc1	-3%	-3	-6%[10 µM]	0	-18%
NC(=S)Nc1nc2ccccc2s1	5%	2	3.5µM*	1	?
CCOC(=O)N/N=C(\c1ccccc1)C(O)c1ccccc1 (configuration not stated)	2%	9	0%	-9	2%
O=C(NC1CCCC1)c1nc(-c2ccco2)oc1-c1ccccc1	.	-5	.	-5	.
Cc1ccc(NC(=O)C2CC(=O)N(c3ccc4c(c3)OCCO4)C2)nc1 (configuration not stated)	-1%	1	.	-7	.
COc1cccc(-c2nnc(NC(=O)c3ccc4ncsc4c3)o2)c1	?	-16	0.56µM*	-30	0.56µM*
Cc1cccc(OC(=O)Nc2ccc(C(=O)O)c(O)c2)c1	.	-1	.	11	.
COc1ccccc1/C=C1\CCCC2=C1Nc1nnnn1C2c1ccccc1OC (configuration not stated)	-19%	0	14µM*	-3	?
O=C(NC(=S)N1CCCCCC1)c1ccccc1	-9%	3	1.8µM*	2	1.4µM*
Cn1cc(CN(CCCN2CCOCC2)C(=S)Nc2cccc(Cl)c2)c2ccccc21	-15%	-14	?	-12	?
COc1ccc(/C=N\NC(=O)c2ccc([N+](=O)[O-])cc2)cc1COc1c(F)c(F)cc(F)c1F	-4%	10	4.5µM*	-13	3.5µM*
CC(/C=C/c1ccccc1)=N\NC(N)=S	?	4	2.2µM*	-9	0.56µM*
CCCn1nnnc1NC(=O)COc1ccc(Cl)c(C)c1	-3%	-7	4.5µM*	-8	5µM*
Cc1ccccc1-c1ccc2ncnc(N(C)C)c2c1	.	.	-18%	.	?
O=C(NC1CC1)c1cccc(NC(=O)C2CCCCC2)c1	.	5	.	13	.
CCc1nc2ccc(C(=O)NCCCN3CCN(c4ccccc4F)CC3)cc2nc1CC	1%	-20	-8%	-14	3%
Cc1ccc(C(=O)CC(=O)c2ccccc2)cc1	15%	.	?	10	11µM*
Cc1ccc(/C=C/C(=O)Nc2nc3ccccc3[nH]2)cc1	?	6	?	1	5.6µM*
CCSc1nnc(NC(=O)c2ccccn2)s1	?	-91*	3.2µM*	-94*	2µM*
Cc1ccc2cccc(NC(=S)NC(=O)c3ccn(C)n3)c2n1	5%	-17	5.6µM*	-13	5µM*
CCn1c(COc2ccccc2OC)nc2ccccc21	?	.	?	8	13µM*
O=C(N/N=C/c1ccsc1)c1cc(-c2ccncc2)nc2ccccc12	-1%	-5	-13%	-8	11µM*
SMILES	p53 reactivation	CtBP-E1A inh	Gal4-VP16 FLuc	Six1-Eya2 blk	RORgamma inh
CC1CCN(c2ccccc2NC(=S)NC(=O)c2cccs2)CC1	16%	-22	6.3µM*	-29	2.2µM*
CCCOc1cccc(-c2cc(-c3n[nH]c(=S)n3CC)c3ccccc3n2)c1	0%	-13	-20%	-13	1.3µM*
O=C(Nc1nnc(-c2ccc(Br)cc2)o1)C1=COCCO1	7%	-5	.	-23	.
Cc1c(C(=O)N2CCCCC2)nn(-c2ccc(Cl)cc2)c(=O)c1C#N	1%	3	14%	0	3%
COc1cc2nc(=S)n3[nH]c(CCn4nc(C)cc4C)nc3c2cc1OC	0%	?	0.089µM*	-27	0.056µM*
COCCN(C(=O)COC(=O)C12CC3CC(CC(C3)C1)C2)c1c(N)n(Cc2ccccc2)c(=O)[nH]c1=O	.	-2	.	1	.
CCC(C)[C@H]1CN=C(N)N1CCc1cccc2ccccc12 (some centres not stated)	.	-1	.	-1	.
Cc1cccnc1CCNC(=O)c1ccc(OC2CCN(Cc3ccccn3)CC2)cc1	-20%	-1	?	0	14µM*
COc1cc(/C=C/c2ccc3cccc(O)c3n2)ccc1O	?	.	3.2µM*	-2	3.2µM*
Nc1c(Cl)ncnc1NCCc1ccc(O)cc1	0%	3	7.9µM*	4	-4%
NC(=O)N/N=C/c1cn(-c2ccccc2)nc1-c1cccs1	-1%	1	1%	-5	33%
CCOC(=O)c1ccc(NC(=O)c2ccccc2N(C)S(=O)(=O)c2ccccc2)cc1	-15%	3	-3%	-9	?
CC(C)Cn1c(=S)[nH]c2ccccc2c1=O	-2%	4	4.5µM*	4	1.1µM*
Cc1ccc(/C=C/C(=O)NC(=S)Nc2ccccc2C(=O)NC2CCCCC2)cc1	-4%	10	-20%	4	?
C[C@@H]1C(=O)N(S(=O)(=O)c2ccc([N+](=O)[O-])cc2)[C@H]1c1ccc(F)cc1	.	.	-2%	.	0%
COc1ccc(NC(=O)c2c(-c3ccccc3Cl)noc2C)c(OC)c1	1%	0	0%	-8	-19%
CCOC(=O)c1cnc(-n2nc(C)cc2C)nc1NC1CCCC1	3%	-9	-3%	-4	18%
CC(C)(C(O)c1ccc([N+](=O)[O-])cc1)[N+](=O)[O-] (configuration not stated)	.	.	13%	.	11%
Cc1ccc([C@H]2C[C@H](n3cc(COC(=O)c4ccccc4)nn3)[C@@H](O)CN2C(=O)c2cccs2)cc1	.	3	.	-3	.
CC/C=C1/OC(=O)c2ccccc21	.	.	-16%	.	13%
O=C(Nc1nccs1)c1cc(N2CCOCC2)nc2ccccc12	-9%	-1	-13%	-11	?
COCCN(C(=S)Nc1ccc(C(C)C)cc1)C(C)c1cccs1 (configuration not stated)	16%	3	?	2	3.5µM*
CC(C)NC(=O)c1ccccc1NC(=O)/C=C/c1cccc([N+](=O)[O-])c1	-5%	-7	7.9µM*	-3	?
CN(C)c1ncnc2ccc(-c3ccccc3C(F)(F)F)cc12	.	.	-9%	.	-7%
COc1ccc(C2c3cc(OC)c(OC)cc3Cc3c4cc(OC)c(OC)cc4cc[n+]32)cc1OC (configuration not stated)	.	.	0%	.	4%
Cc1cccc(CNc2cc(-c3ccccc3C)ncn2)c1	.	.	5%	.	1%
